Test results published in ChEMBL document CHEMBL4513141, “CO-ADD screening of NIH (USA) - Clinical Collection” (2021).
Results with a measured potency or affinity are listed apart.

Experiments:
Staphylococcus aureus = details: Concentration 20 uM; ASSAY_TEST Inhibition of Bacterial Growth; detection method Absorption (OD600); MEDIA CAMHB; plate type 384well; NBS; CORNING #3640; time 18 hr
Escherichia coli = details: Concentration 20 uM; ASSAY_TEST Inhibition of Bacterial Growth; detection method Absorption (OD600); MEDIA CAMHB; plate type 384well; NBS; CORNING #3640; time 18 hr

Structure (SMILES) | Inhibition (Staphylococcus aureus) [%] | Inhibition (Escherichia coli) [%]
O.OC[C@H]1O[C@@H](n2cnc3c(NC4CCCC4)nc(Cl)nc32)[C@@H](O)C1O (stereo partly drawn) | 16.71 | -5.97
Nc1ccn([C@@H]2CS[C@H](CO)O2)c(=O)n1 [LAMIVUDINE] | 9.88 | 8.04
CCN1CCCC1CNC(=O)c1cc(S(=O)(=O)CC)c(N)cc1OC (stereo not drawn) [AMISULPRIDE] | 15.04 | -7.41
CC(=O)Nc1nnc(S(N)(=O)=O)s1 [ACETAZOLAMIDE] | 15.7 | -1.89
NNCCc1ccccc1.O=S(=O)(O)O [PHENELZINE SULFATE] | -0.33 | 5.31
COc1ccc(CN2CCN(C(c3ccc(F)cc3)c3ccc(F)cc3)CC2)c(OC)c1OC.Cl.Cl | 8.66 | -0.33
CNCC[C@@H](Oc1ccccc1C)c1ccccc1.Cl [ATOMOXETINE HYDROCHLORIDE] | -21.69 | 5.13
Nc1ccc(O)c(C(=O)O)c1 [MESALAMINE] | -19.58 | 3.21
CC(C)Oc1ccc2c(=O)c(-c3ccccc3)coc2c1 [IPRIFLAVONE] | 16.93 | 5.9
CCN(CC)CCOC(=O)c1ccc(N)cc1.Cl [PROCAINE HYDROCHLORIDE] | 7.14 | 4.36
COc1ccc2[nH]c([S+]([O-])Cc3ncc(C)c(OC)c3C)nc2c1 (stereo not drawn) [OMEPRAZOLE] | 3.38 | -0.65
CCCNC(=O)NS(=O)(=O)c1ccc(Cl)cc1 [CHLORPROPAMIDE] | 17.96 | 2.94
O=C1c2c(O)cc(O)cc2O[C@H](c2ccc(O)c(O)c2)[C@@H]1O | 15.43 | -4.02
Cl.c1ccc2c(c1)CCCC2C1=NCCN1 (stereo not drawn) [TETRAHYDROZOLINE HYDROCHLORIDE] | 17.23 | 7.52
Cc1ccc(Cl)c(Nc2ccccc2C(=O)[O-])c1Cl.O.[Na+] [MECLOFENAMATE SODIUM] | 27.36 | 2.5
CC1(C)S[C@@H]2[C@H](NC(=O)[C@H](N)c3ccc(O)cc3)C(=O)N2[C@H]1C(=O)O [AMOXICILLIN] | 15.09 | 7.14
CCOC(=O)C1(CCCCCCOc2ccc(Cl)cc2)CO1 (stereo not drawn) [rac-ETOMOXIR] | 3.7 | -5.87
Nc1ccn([C@@H]2O[C@H](CO)[C@@H](O)[C@@H]2O)c(=O)n1 [CYTARABINE] | 17.83 | -2.15
COC(=O)C1=C(C)NC(C)=C(C(=O)OCCN(C)Cc2ccccc2)C1c1cccc([N+](=O)[O-])c1.Cl (stereo not drawn) [NICARDIPINE HYDROCHLORIDE] | -1.65 | 2.23
CC(=O)OCC(=O)[C@@]12OC(C)(C)O[C@@H]1C[C@H]1[C@@H]3C[C@H](F)C4=CC(=O)C=C[C@]4(C)[C@@]3(F)[C@@H](O)C[C@@]12C [FLUOCINONIDE] | 10.01 | -2.15
C[C@@H]1C[C@H]2[C@@H]3C[C@H](F)C4=CC(=O)C(Cl)=C[C@]4(C)[C@@]3(F)[C@@H](O)C[C@]2(C)[C@@]1(O)C(=O)CO [HALOMETASONE] | 3 | 4.02
Cl.O=C1CN2Cc3c(ccc(Cl)c3Cl)N=C2N1 [ANAGRELIDE HYDROCHLORIDE] | 11.06 | 7.21

Structure (SMILES) | Inhibition (Staphylococcus aureus) [%] | Inhibition (Escherichia coli) [%]
Cc1ncc([N+](=O)[O-])n1CCO [METRONIDAZOLE] | 17.23 | 2.82
O=C(O)CCNC(=O)c1ccc(N=Nc2ccc(O)c(C(=O)O)c2)cc1 | 1.56 | -1.37
Cc1cnc(NC(=O)C2=C(O)c3ccccc3S(=O)(=O)N2C)s1 [MELOXICAM] | -0.24 | 7.37
COc1ccccc1OCC(O)COC(N)=O (stereo not drawn) [METHOCARBAMOL] | 12.79 | -0.64
CC(C)(C)NC(=O)[C@@H]1CN(Cc2cccnc2)CCN1C[C@@H](O)C[C@@H](Cc1ccccc1)C(=O)N[C@H]1c2ccccc2C[C@H]1O.O=S(=O)(O)O [INDINAVIR SULFATE] | 6.61 | 5.22
Cc1cccc(C)c1OCC(C)N.Cl (stereo not drawn) [MEXILETINE HYDROCHLORIDE] | 13.57 | 3.59
CC1CNc2c(cccc2S(=O)(=O)N[C@@H](CCCNC(=N)N)C(=O)N2CC[C@@H](C)C[C@@H]2C(=O)O)C1 (stereo partly drawn) [ARGATROBAN] | 5.54 | -1.85
CN(C)c1nc(N(C)C)nc(N(C)C)n1 [ALTRETAMINE] | 15.78 | -2.16
CCc1c(C)[nH]c2c1C(=O)C(CN1CCOCC1)CC2.Cl (stereo not drawn) [MOLINDONE HYDROCHLORIDE] | -5.38 | 4.7
CCCSc1ccc2[nH]c(NC(=O)OC)nc2c1 [ALBENDAZOLE] | 3.05 | 1.87
CC(Oc1c(Cl)cccc1Cl)C1=NCCN1.Cl (stereo not drawn) [LOFEXIDINE HYDROCHLORIDE] | 7.96 | 0.12
CCOc1cc(CC(=O)N[C@@H](CC(C)C)c2ccccc2N2CCCCC2)ccc1C(=O)O [REPAGLINIDE] | 15.76 | -4.96
Br.Br.O=C1CC2(CCCC2)CC(=O)N1CCNCC1COc2ccccc2O1 (stereo not drawn) | 17.36 | 6.1
Oc1ccc(/C=C/c2cc(O)cc(O)c2)cc1 [RESVERATROL] | 19.49 | 1.45
CCC(CO)NCCNC(CC)CO (stereo not drawn) | 8.81 | 2.87
CCCc1cc(=O)[nH]c(=S)[nH]1 [PROPYLTHIOURACIL] | 17.4 | 8.71
Cl.Clc1ccc2nsnc2c1NC1=NCCN1 [TIZANIDINE HYDROCHLORIDE] | -18.93 | 6.6
C#C[C@]1(O)CC[C@H]2[C@@H]3CCc4cc(OC)ccc4[C@H]3CC[C@@]21C [MESTRANOL] | 8.43 | -2.89
O=C1CCc2ccc(OCCCCN3CCN(c4cccc(Cl)c4Cl)CC3)cc2N1 [ARIPIPRAZOLE] | -0.8 | 1.89
O=c1c(O[C@@H]2O[C@H](CO)[C@@H](O)[C@H](O)[C@H]2O)c(-c2ccc(O)c(O)c2)oc2cc(O)cc(O)c12 [ISOQUERCETIN] | 18.79 | -1.78
O=C1c2c(O)cc(O)cc2O[C@H](c2ccc(O)c(O)c2)[C@H]1O [(+)-TAXIFOLIN] | 8.9 | -0.85
O=C(O)c1cccnc1 [NIACIN] | 1.53 | -3.09

Structure (SMILES) | Inhibition (Staphylococcus aureus) [%] | Inhibition (Escherichia coli) [%]
CC(=O)[C@@]1(O)CC[C@H]2[C@@H]3C[C@H](C)C4=CC(=O)CC[C@]4(C)[C@H]3CC[C@@]21C | 8.66 | -5.84
CC(C)(C)C(O)/C=C/c1ccc2c(c1)OCO2 (stereo not drawn) [STIRIPENTOL] | 0.92 | 6.07
Cl.c1ccc(CC2=NCCN2)cc1 [TOLAZOLINE HYDROCHLORIDE] | 7.13 | 4.19
CSc1ccc2c(c1)N(CCC1CCCCN1C)c1ccccc1S2.Cl (stereo not drawn) [THIORIDAZINE HYDROCHLORIDE] | 2.86 | 7.48
CCc1nn(CCCN2CCN(c3cccc(Cl)c3)CC2)c(=O)n1CCOc1ccccc1.Cl [NEFAZODONE HYDROCHLORIDE] | 6.52 | 3.73
O=C(O)c1cc(/N=N/c2ccc(S(=O)(=O)Nc3ccccn3)cc2)ccc1O [SULFASALAZINE] | -13.67 | 7.84
CC(COc1ccccc1Cc1ccccc1)N1CCCCC1.O=P(O)(O)O (stereo not drawn) | 12.26 | 7.84
O=C1[C@H](CC[C@H](O)c2ccc(F)cc2)[C@@H](c2ccc(O)cc2)N1c1ccc(F)cc1 [EZETIMIBE] | 5.57 | -0.7
CCCC(=O)Nc1ccc(OCC(O)CNC(C)C)c(C(C)=O)c1.Cl (stereo not drawn) [ACEBUTOLOL HYDROCHLORIDE] | 10.2 | 2.85
CC(C)NCC(O)COc1ccc(CC(N)=O)cc1 (stereo not drawn) [ATENOLOL] | 9.69 | 2.4
CN[C@@H]1[C@H](O)[C@H](NC)[C@H]2O[C@@]3(O)C(=O)C[C@@H](C)O[C@H]3O[C@@H]2[C@H]1O.Cl.Cl.Cl.O.O.O | 11.03 | 29.97
CCCCCCCCCCC[C@@H](C[C@@H]1OC(=O)[C@H]1CCCCCC)OC(=O)[C@H](CC(C)C)NC=O [ORLISTAT] | 11.59 | -4.78
O=C(CCNNC(=O)c1ccncc1)NCc1ccccc1 [NIALAMIDE] | 16.28 | 8.37
Cl.O.c1cnc(N2CCN(Cc3ccc4c(c3)OCO4)CC2)nc1 | 13.21 | -1.86
Cl.O=C(O)/C=C/c1ccc(Cn2ccnc2)cc1 | -2.16 | 6.89
O=c1[nH]c(=O)n(C2CCCO2)cc1F (stereo not drawn) [TEGAFUR] | 17.75 | 8.41
Cl.NC1CCN(c2cccc(Cl)n2)CC1 | 8.14 | 8.42
Cc1ccc(N(CC2=NCCN2)c2cccc(O)c2)cc1 [PHENTOLAMINE] | 2.09 | -2.29
CC(C(=O)[O-])c1ccc(CC2CCCC2=O)cc1.[Na+] (stereo not drawn) [LOXOPROFEN SODIUM] | 9.06 | -0.84
NC(Cc1cc(I)c(Oc2ccc(O)c(I)c2)c(I)c1)C(=O)O (stereo not drawn) [RATHYRONINE] | 11.14 | 4.17
